Measurements: PubChem BioAssay
The source made the active and inactive calls.

Experiments:
[1] = A549 cell viability effects, profiling panel, calcein-AM fluorescence, 48 h, basal (AID 1162); settings: higher = more signal; also: test concentration not given here
[2] = adipocyte viability effects, profiling panel, cell-based, 3T3-L1 adipocytes, calcein-AM fluorescence, 48 h, basal (AID 1163); settings: 3T3-L1 adipocytes viability, higher = more signal; also: test concentration not given here
[3] = HepG2 cell viability effects, profiling panel, calcein-AM fluorescence, 48 h, basal (AID 1164); settings: higher = more signal; also: test concentration not given here
[4] = MM1S cell viability effects, profiling panel, calcein-AM fluorescence, 48 h, basal (AID 1165); settings: higher = more signal;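 also: viability of MM1S multiple myeloma cells under basal unstimulated conditions; test concentration not given here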
[5] = basal RPMI8226 viability, no added stimulus, profiling panel, cell-based, calcein-AM fluorescence, 48 h, PK04 Diversity Set (AID 1166); settings: RPMI8226 myeloma viability, higher = more signal;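 also: cells grown under basal conditions without added stimulus; test concentration not given here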
[6] = basal HepG2 mitochondrial membrane potential changes, profiling panel, cell-based, JC-1 fluorescence, 24 h, 100 nL compound (AID 1167); settings: higher = more signal; also: test concentration not given here
[7] = basal 3T3-L1 adipocyte mitochondrial potential changes, profiling panel, cell-based, JC-1 fluorescence, 3T3-L1 adipocytes, 24 h, 100 nL compound (AID 1168); settings: JC-1 mitochondrial fluorescence, higher = more signal, called active from +8 up or from −8 down; also: test concentration not given here
[8] = basal RPMI8226 mitochondrial membrane potential changes, profiling panel, cell-based, JC-1 fluorescence, 24 h, 100 nL compound (AID 1169); settings: RPMI8226 myeloma, JC-1 mitochondrial potential fluorescence, higher = more signal; also: test concentration not given here
[9] = basal MM1S mitochondrial membrane potential changes, profiling panel, cell-based, JC-1 fluorescence, 24 h, 100 nL compound (AID 1170); settings: higher = more signal; also: test concentration not given here
[10] = A549 lung cancer cell viability effects, profiling panel, resazurin fluorescence, 24 h, PK04 Diversity Set (AID 1171); settings: higher = more signal, called active from +8 up or from −8 down; also: test concentration not given here
[11] = HepG2 liver cancer cell viability effects, profiling panel, resazurin fluorescence, 24 h, PK04 Diversity Set (AID 1172); settings: higher = more signal; also: test concentration not given here
[12] = basal S. cerevisiae growth modulation, no modifier, primary screen, OD600, strain BY4716, 24 h, basal condition (AID 1173); settings: OD600, 24 h, higher = more signal, called active from +8 up or from −8 down
[13] = MM1S myeloma cell viability, profiling panel, resazurin fluorescence, basal, 24 h, PK04 Diversity Set (AID 1174); settings: higher = more signal, called active from +8 up or from −8 down;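 also: MM1S multiple myeloma cell line; test concentration not given here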
[14] = biological target: Dihydroorotate dehydrogenase (quinone), mitochondrial (Plasmodium falciparum (isolate 3D7)) (UniProt Q08210); experiment: PfDHODH enzyme inhibitors, primary screen, biochemical, C-terminal His tag, absorbance 600 nm (AID 1175); settings: DCIP absorbance 600 nm, higher = more signal, called active from +8 up or from −8 down;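 also: recombinant parasite enzyme with a five histidine tag at its C terminus; test concentration not given here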
[15] = S. cerevisiae RM11-1a growth modifiers, primary screen, strain RM11-1a, OD600, basal, 24 h (AID 1177); settings: OD600, 24 h, higher = more signal, called active from +8 up or from −8 down;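 also: cultures grown under basal conditions with no added stressor; test concentration not given here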
[16] = E. coli acrAB mutant growth effects, primary screen, E. coli filamentation inducers, strain DRC39, OD650, 24 h (AID 1178); settings: higher = more signal, called active from +8 up or from −8 down;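 also: growth measured as culture turbidity by optical density at 650 nm; test concentration not given here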
[17] = E. coli acrAB mutant growth effects, primary screen, E. coli filamentation inducers, strain DRC39, OD650, 48 h (AID 1179);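 also: screen aims at cell division blockers that make cells filament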; settings: E. coli DRC39 delta-acrAB growth, higher = more signal, called active from +8 up or from −8 down
[18] = RPMI8226 myeloma cell viability, profiling panel, resazurin fluorescence, basal, 24 h, PK04 Diversity Set (AID 1180); settings: higher = more signal;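 also: RPMI8826 multiple myeloma cell line at 5000 cells per well; test concentration not given here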
[19] = biological target: E3 ubiquitin-protein ligase XIAP (Homo sapiens) (UniProt P98170); experiment: XIAP binders, primary screen, biophysical, small-molecule microarray, fluorescence 635 nm (AID 1181); settings: small-molecule microarray binding, higher = more signal;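 also: score merges 667 nm emission and signal to noise over triplicate slides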
Chain of E3 ubiquitin-protein ligase XIAP (Homo sapiens) (P98170 whole entry, looked up): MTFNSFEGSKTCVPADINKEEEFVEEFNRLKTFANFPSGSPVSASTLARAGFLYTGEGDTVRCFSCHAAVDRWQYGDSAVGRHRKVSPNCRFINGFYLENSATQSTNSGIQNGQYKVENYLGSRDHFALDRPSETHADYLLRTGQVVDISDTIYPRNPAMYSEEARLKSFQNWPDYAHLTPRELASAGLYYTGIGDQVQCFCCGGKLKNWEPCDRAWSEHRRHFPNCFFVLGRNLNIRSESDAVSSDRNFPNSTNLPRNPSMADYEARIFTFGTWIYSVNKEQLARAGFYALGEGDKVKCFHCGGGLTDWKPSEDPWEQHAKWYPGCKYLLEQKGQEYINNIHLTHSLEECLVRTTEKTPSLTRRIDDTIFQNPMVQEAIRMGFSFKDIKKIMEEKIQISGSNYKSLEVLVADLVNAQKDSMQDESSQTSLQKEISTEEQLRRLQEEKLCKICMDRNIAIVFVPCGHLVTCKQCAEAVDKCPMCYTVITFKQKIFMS

Chain of Dihydroorotate dehydrogenase (quinone), mitochondrial (Plasmodium falciparum (isolate 3D7)) (Q08210 whole entry, looked up): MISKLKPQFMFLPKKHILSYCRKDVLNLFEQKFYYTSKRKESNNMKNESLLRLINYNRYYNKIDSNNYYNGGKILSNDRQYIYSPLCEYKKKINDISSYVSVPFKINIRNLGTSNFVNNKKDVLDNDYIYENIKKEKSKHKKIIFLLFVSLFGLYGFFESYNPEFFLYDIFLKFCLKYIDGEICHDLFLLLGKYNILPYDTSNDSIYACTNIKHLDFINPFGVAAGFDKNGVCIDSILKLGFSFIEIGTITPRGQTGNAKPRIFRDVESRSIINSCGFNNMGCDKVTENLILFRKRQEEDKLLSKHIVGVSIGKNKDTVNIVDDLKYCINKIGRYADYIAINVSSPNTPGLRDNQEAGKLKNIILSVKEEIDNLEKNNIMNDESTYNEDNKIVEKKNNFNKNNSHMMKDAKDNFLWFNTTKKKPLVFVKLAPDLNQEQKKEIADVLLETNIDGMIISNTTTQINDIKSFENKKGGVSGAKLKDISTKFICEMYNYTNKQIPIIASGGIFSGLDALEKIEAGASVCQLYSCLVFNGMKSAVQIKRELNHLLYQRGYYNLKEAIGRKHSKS

Compound	z-score [1]	z-score [2]	z-score [3]	z-score [4]	z-score [5]	z-score [6]	z-score [7]	z-score [8]	z-score [9]	z-score [10]	z-score [11]	z-score [12]	z-score [13]	composite z-score [14]	z-score [15]	z-score [16]	z-score [17]	z-score [18]	composite z-score [19]
COCCOC(=O)N1C(=O)[C@@]2(c3cc(C#CCNC(N)=O)ccc31)[C@H](c1ccc(OCCO)cc1)N1[C@H](c3ccccc3)[C@H](c3ccccc3)OC(=O)[C@H]1[C@@H]2C(=O)N1CCCCCCC1	0.118	1.97	-0.164	-0.115	0.269	-0.411	-3.07 (inactive)	-0.659	-1.11	0.643 (inactive)	0.377	1.52 (inactive)	1.2 (inactive)	0.0238 (inactive)	2 (inactive)	-0.132 (inactive)	0.538 (inactive)	1.41	-0.0559
C[C@@H]1CC[C@H]2C(=O)N3[C@@H](CC[C@@H](C)[C@@H]3c3cccc(N4CCOCC4)c3)C(=O)N2[C@H]1c1cccc(Br)c1	1.56	1.4	0.273	-0.775	-1.3	3.04	0.37 (inactive)	-0.779	0.521	1.36 (inactive)	1.05	-1.89 (inactive)	0.328 (inactive)	-0.0779 (inactive)	-0.123 (inactive)	0.401 (inactive)	0.238 (inactive)	1.37	-0.111
Cc1ccc(S[C@]2(C(=O)NCCN3CCOCC3)CC(=O)N(C3Cc4ccccc4C3)[C@@H]2c2ccc(CO)cc2I)cc1	1.47	1.33	-0.0794	-3.23	-1.84	0.899	-0.211 (inactive)	-0.993	-1.02	0.842 (inactive)	0.0862	-5.55 (inactive)	-1.48 (inactive)	-0.24 (inactive)	-2.62 (inactive)	-0.0522 (inactive)	-0.169 (inactive)	-1.41	0.194
CCCC[C@H]1OB(O)C[C@H]2C1=C(COC)C[C@H]1C(=O)N(Cc3ccccc3)C(=O)[C@H]12	0.485	0.938	-0.0393	0.405	-0.537	0.987	0.835 (inactive)	0.361	1.46	0.272 (inactive)	1.13	-3.65 (inactive)	0.518 (inactive)	0.282 (inactive)	-1.67 (inactive)	2.53 (inactive)	0.942 (inactive)	0.283	-0.12
COCCOC(=O)N1C(=O)[C@@]2(c3cc(C#CCNC(N)=O)ccc31)[C@H](c1ccc(OCCO)cc1)N1[C@H](c3ccccc3)[C@H](c3ccccc3)OC(=O)[C@H]1[C@@H]2C(=O)Nc1nc2ccccc2s1	0.556	1.49	-0.801	-0.139	-0.138	-3.18	2.96 (inactive)	-0.964	-1.56	0.708 (inactive)	-0.265	0.846 (inactive)	1.48 (inactive)	0.665 (inactive)	2.46 (inactive)	0.24 (inactive)	0.782 (inactive)	1.3	0.0472
C=CC[C@@]1(C(=O)N2CCOCC2)N=C(c2ccc(OCCCO)cc2)O[C@@H]1c1ccccc1	0.429	1.9	-0.55	-0.0274	-0.624	0.13	1.09 (inactive)	-0.357	0.216	1.85 (inactive)	0.781	-1.69 (inactive)	1.1 (inactive)	0.702 (inactive)	1.45 (inactive)	0.788 (inactive)	-0.0676 (inactive)	1.02	-0.167
CO[C@H]1COC(=O)CC=C[C@H](C)[C@@H](OC)COC(=O)[C@H](Cc2ccccc2)NC(=O)CC=C[C@@H]1C	0.0767	1.57	0.219	0.196	0.988	0.566	0.746 (inactive)	-0.0213	1.14	0.345 (inactive)	1.26	-0.562 (inactive)	1 (inactive)	1.09 (inactive)	0.33 (inactive)	0.424 (inactive)	-1.39 (inactive)	0.452	-0.031
CO[C@H]1COC(=O)[C@@H](OCc2ccccc2)C=C[C@H](C)[C@@H](OC)COC(=O)[C@H](OCc2ccccc2)C=C[C@@H]1C	0.665	1.21	1.45	0.301	0.0913	1.6	0.382 (inactive)	-0.262	2.82	1.76 (inactive)	1.12	-2.2 (inactive)	1.6 (inactive)	-1.11 (inactive)	-3.47 (inactive)	0.422 (inactive)	-0.97 (inactive)	0.193	-0.148
O=C(O)[C@@H]1Cc2c([nH]c3ccccc23)[C@@H](c2ccccc2)N1	0.0265	1.21	-0.55	0.424	0.519	0.516	-0.284 (inactive)	-0.122	0.0857	0.216 (inactive)	0.326	-0.949 (inactive)	1.14 (inactive)	-0.36 (inactive)	-0.19 (inactive)	-0.266 (inactive)	0.0747 (inactive)	0.724	-0.127
C=C(COC)/C(=C/C[C@@H](OC(C)=O)c1cccc(OCCO)c1)c1cc(C(=O)OC)ccc1OC	1.1	-0.412	0.409	-1.29	0.0922	3.3	1.2 (inactive)	0.127	-0.466	1.49 (inactive)	1.21	-1.57 (inactive)	0.49 (inactive)	-0.733 (inactive)	-0.489 (inactive)	2.1 (inactive)	1.47 (inactive)	0.938	0.155
C[C@@H]1CC[C@H]2C(=O)N3[C@@H](CC[C@@H](C)[C@@H]3c3cccc(N4CCOCC4)c3)C(=O)N2[C@H]1c1cccc(N2CCOCC2)c1	0.197	1.3	-0.894	0.467	-0.267	1.03	0.543 (inactive)	-0.685	0.713	1.05 (inactive)	0.728	-0.0109 (inactive)	1.04 (inactive)	0.148 (inactive)	1.35 (inactive)	0.203 (inactive)	0.202 (inactive)	1.39	-0.165
O=C1OCC=C[C@H]2OC34C=CCN(Cc5ccccc5)C(=O)[C@H]3N(CCCCCO)C(=O)[C@@H]4[C@@H]12 (stereo partly specified)	0.16	2.65	-0.566	-0.231	-0.166	0.00385	1.45 (inactive)	1.27	1.72	-0.208 (inactive)	-0.399	-0.693 (inactive)	0.238 (inactive)	-0.0022 (inactive)	-0.512 (inactive)	1.77 (inactive)	1.22 (inactive)	0.58	0.101
CO[C@H]1COC(=O)[C@@H](Cc2ccccc2)NC(=O)[C@@H](C)COC(=O)CC=C[C@@H]1C	0.899	0.172	0.662	0.221	0.373	0.606	0.0117 (inactive)	0.175	0.662	1.2 (inactive)	0.344	-1.14 (inactive)	1.1 (inactive)	0.0602 (inactive)	-0.213 (inactive)	1.24 (inactive)	0.639 (inactive)	0.763	0.785
O=C(CS)NCCCCCNC(=O)[C@H]1C[C@H]2C(=O)N[C@@H](Cc3ccccc3)C(=O)N2[C@H]1c1ccc(O)cc1	-0.142	1.62	-1.02	-0.193	0.575	0.248	0.765 (inactive)	-0.539	0.368	0.411 (inactive)	0.0833	0.359 (inactive)	1.19 (inactive)	0.44 (inactive)	0.895 (inactive)	0.394 (inactive)	0.102 (inactive)	0.833	0.0123
Cc1ccc(S(=O)(=O)N[C@H]2COC(=O)CC=C[C@H](C)COC(=O)N[C@@H](C)C(=O)CC=C[C@@H]2C)cc1	-0.235	0.538	0.984	0.399	-0.558	1.27	0.946 (inactive)	-0.614	0.809	0.333 (inactive)	0.115	-0.949 (inactive)	1.71 (inactive)	0.32 (inactive)	-0.698 (inactive)	0.583 (inactive)	0.286 (inactive)	1.06	-0.0282
COc1ccc([Si](C)(C)[C@H]2[C@H](CCO)O[C@@]3(C(=O)N(Cc4ccc(N5CCCCC5=O)cc4)c4ccccc43)[C@@H]2C)cc1	-0.124	0.705	-0.263	-2.59	-0.628	1.05	1.04 (inactive)	-0.48	-0.119	-2.32 (inactive)	-1.69	-1.07 (inactive)	-7.58 (inactive)	-5.37 (inactive)	2 (inactive)	2.18 (inactive)	-0.0822 (inactive)	-2.73	0.0223
CO[C@H]1COC(=O)[C@H](Cc2ccccc2)NC(=O)CC=C[C@@H](C)[C@H](OC)COC(=O)CC=C[C@@H]1C	-0.0862	-0.557	0.5	0.214	1.71	0.00562	0.954 (inactive)	-0.791	0.411	0.174 (inactive)	0.471	-1.43 (inactive)	0.0446 (inactive)	0.0048 (inactive)	-1.06 (inactive)	0.373 (inactive)	0.53 (inactive)	0.562	0.0525
CCOC(=O)C[C@H]1[C@H](OC(=O)c2cc3ccccc3oc2=O)[C@@H](NC(=O)c2ccc3ccccc3c2)c2cc(OCCCO)ccc2N1C(=O)c1ccc2ccccc2n1	0.418	1.48	-0.0664	0.555	0.167	0.158	-0.0237 (inactive)	-0.233	0.197	-0.194 (inactive)	0.272	-2.13 (inactive)	0.0578 (inactive)	-0.172 (inactive)	-1.06 (inactive)	2.52 (inactive)	1.23 (inactive)	-0.536	-0.0454
C=C(CCCC)C(=O)CC[C@@H](OC(=O)c1cccnc1)c1cccc(OCCO)c1	1.17	0.977	-0.865	-3.38	-2.93	0.558	0.645 (inactive)	-0.721	-1.68	0.468 (inactive)	0.147	-1.41 (inactive)	-4.18 (inactive)	-1.57 (inactive)	0.0831 (inactive)	1.24 (inactive)	0.543 (inactive)	-4.13	-0.104
